These results are taken from the supplement of paper PMC4962491.

Each structure is given as a SMILES string. ± gives the standard deviation of the averaged measurements.
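Note: compound exposure in DMEM (4 mM L-glutamine, 5 mM glucose), antimycin A injected at 2 µM after the basal reading and its residual OCR subtracted from basal.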

The first assay has as its system FaDu. Briefly: mitochondrial oxygen consumption rate normalised to cell number, Z score vs plate DMSO wells; higher = higher oxygen consumption (negative = OCR reduction). The settings on record: 2 µM; treatment time 24 h; assay medium: 5 mM glucose, 5 mM pyruvate, 4 mM glutamine. The protocol:
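Secondary screen: FaDu cells were incubated 24 h with the top 130 primary hits at 0.08, 0.4, 2 or 10 uM. Mitochondrial-specific OCR (basal minus antimycin A) was measured on a Seahorse XF96 in medium with 5 mM glucose, 5 mM pyruvate and 4 mM glutamine and normalised to Hoechst cell number. OCR score = (OCR - mean of plate DMSO wells) / SD of plate DMSO wells. Three repeats.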
In the case of `COc1cc([C@@H]2c3cc4c(cc3[C@@H](O[C@@H]3O[C@@H]5CO[C@@H](c6cccs6)O[C@H]5[C@H](O)[C@H]3O)[C@H]3COC(=O)[C@H]23)OCO4)cc(OC)c1O`, the “mitochondrial oxygen consumption rate normalised” value was -7.82 ± 1.4.

In the case of `CCN(CC)CCCC(C)Nc1c2ccc(Cl)cc2nc2ccc(OC)cc12` (stereo not drawn), the “mitochondrial oxygen consumption rate normalised” value was -2.47 ± 1.1.

As for `COc1cc(NS(C)(=O)=O)ccc1Nc1c2ccccc2nc2ccccc12`, the “mitochondrial oxygen consumption rate normalised” value was -1.58 ± 0.81.

In the case of `CC(COc1ccccc1)NC(C)C(O)c1ccc(O)cc1` (stereo not drawn), the “mitochondrial oxygen consumption rate normalised” value amounted to 0.21 ± 1.1.

On to `CC[C@@]1(O)C(=O)OCc2c1cc1n(c2=O)Cc2cc3c(CN(C)C)c(O)ccc3nc2-1`, for which the “mitochondrial oxygen consumption rate normalised” value was -1.46 ± 1.6.

Regarding `CCCCC(CC)CN=C(N)N=C(N)NCCCCCCNC(N)=NC(N)=NCC(CC)CCCC` (stereo not drawn), the “mitochondrial oxygen consumption rate normalised” value was -0.611 ± 2.

As for `COc1ccc(C[C@H](N)C(=O)N[C@H]2[C@@H](O)[C@H](n3cnc4c(N(C)C)ncnc43)O[C@@H]2CO)cc1`, the “mitochondrial oxygen consumption rate normalised” value was -3.4 ± 2.1.

Consider `O=c1cc[nH]c(=S)[nH]1`, for which the “mitochondrial oxygen consumption rate normalised” value was -0.279 ± 2.5.

As to `CCCCCCCCCCCCCCCC[N+](C)(C)C`, the “mitochondrial oxygen consumption rate normalised” value was -10.1 ± 0.48.

`COc1cccc2c1C(=O)c1c(O)c3c(c(O)c1C2=O)C[C@@](O)(C(=O)CO)C[C@@H]3O[C@H]1C[C@H](N)[C@@H](O)[C@H](C)O1`: the “mitochondrial oxygen consumption rate normalised” value is 1.18 ± 1.4.

As for `CC(C)NCC(O)COc1ccc(CC(N)=O)cc1` (stereo not drawn), the “mitochondrial oxygen consumption rate normalised” value came to 0.178 ± 1.

Take `COc1ccc2cc3[n+](cc2c1OC)CCc1cc2c(cc1-3)OCO2`: the “mitochondrial oxygen consumption rate normalised” value was -6.29 ± 0.22.

Consider `CCN(CC)C(=O)c1cccnc1`, for which the “mitochondrial oxygen consumption rate normalised” value is -1.02 ± 1.1.

For `CC(C(O)c1ccc(O)cc1)N1CCC(Cc2ccccc2)CC1` (stereo not drawn), the “mitochondrial oxygen consumption rate normalised” value is -0.938 ± 1.3.

For the molecule `CCOc1ccc2nc3cc(N)ccc3c(N)c2c1`, the “mitochondrial oxygen consumption rate normalised” value is -3.32 ± 0.28.

Regarding `CCCCCCCCCCCCC[N+](C)(C)Cc1ccccc1`, the “mitochondrial oxygen consumption rate normalised” value is -11.5 ± 0.21.

Regarding `CCc1c2c(nc3ccc(OC(=O)N4CCC(N5CCCCC5)CC4)cc13)-c1cc3c(c(=O)n1C2)COC(=O)[C@]3(O)CC`, the “mitochondrial oxygen consumption rate normalised” value amounted to 1.27 ± 0.31.

Turning to `COc1cc(O)c(C(=O)c2ccccc2)cc1S(=O)(=O)O`, the “mitochondrial oxygen consumption rate normalised” value was -0.346 ± 2.5.

Consider `C[C@]12CC[C@@H]3c4ccc(O)cc4CC[C@H]3[C@@H]1CC[C@@H]2OC(=O)CCC1CCCC1`, for which the “mitochondrial oxygen consumption rate normalised” value worked out at 0.375 ± 0.83.

In the case of `CCN(CC)CCOC(=O)C(c1ccccc1)C1CCCCC1` (stereo not drawn), the “mitochondrial oxygen consumption rate normalised” value came to 1.23 ± 0.9.

Turning to `CN(C)c1ccc(C(=C2C=CC(=[N+](C)C)C=C2)c2ccc(N(C)C)cc2)cc1`, the “mitochondrial oxygen consumption rate normalised” value was -13.3 ± 0.17.

In the case of `COc1cccc2c1C(=O)c1c(O)c3c(c(O)c1C2=O)C[C@@](O)(C(C)=O)C[C@@H]3O[C@H]1C[C@H](N)[C@H](O)[C@H](C)O1`, the “mitochondrial oxygen consumption rate normalised” value was -6.3 ± 0.54.

For `N=C(NCCCCCCNC(=N)NC(=N)Nc1ccc(Cl)cc1)NC(=N)Nc1ccc(Cl)cc1`, the “mitochondrial oxygen consumption rate normalised” value is -0.184 ± 0.7.

`Cc1c2oc3c(C)ccc(C(=O)N[C@@H]4C(=O)N[C@H](C(C)C)C(=O)N5CCC[C@H]5C(=O)N(C)CC(=O)N(C)[C@@H](C(C)C)C(=O)O[C@@H]4C)c3nc-2c(C(=O)N[C@@H]2C(=O)N[C@H](C(C)C)C(=O)N3CCC[C@H]3C(=O)N(C)CC(=O)N(C)[C@@H](C(C)C)C(=O)O[C@@H]2C)c(N)c1=O`: the “mitochondrial oxygen consumption rate normalised” value is -9.57 ± 0.5.

In the case of `Cc1cc(CC(C)CC(C)(C)C)n(O)c(=O)c1` (stereo not drawn), the “mitochondrial oxygen consumption rate normalised” value is -4.87 ± 1.5.

For `CCCCCCCCCc1ccc(OCCOCCOCCOCCOCCOCCOCCOCCOCCO)cc1`, the “mitochondrial oxygen consumption rate normalised” value is -3.38 ± 0.78.

Still in this assay, the particulars now being: 10 µM; treatment time 24 h; assay medium: 5 mM glucose, 5 mM pyruvate, 4 mM glutamine.
In the case of `COc1cc(NS(C)(=O)=O)ccc1Nc1c2ccccc2nc2ccccc12`, the “mitochondrial oxygen consumption rate normalised” value was -5.19 ± 1.7.

On to `CC(COc1ccccc1)NC(C)C(O)c1ccc(O)cc1` (stereo not drawn), for which the “mitochondrial oxygen consumption rate normalised” value amounted to 0.099 ± 1.

With `CCCCC(CC)CN=C(N)N=C(N)NCCCCCCNC(N)=NC(N)=NCC(CC)CCCC` (stereo not drawn), the “mitochondrial oxygen consumption rate normalised” value is -10.4 ± 0.54.

In the case of `CC[C@@]1(O)C(=O)OCc2c1cc1n(c2=O)Cc2cc3c(CN(C)C)c(O)ccc3nc2-1` [Topotecan], the “mitochondrial oxygen consumption rate normalised” value amounted to 0.664 ± 1.4.

With `O=c1cc[nH]c(=S)[nH]1`, the “mitochondrial oxygen consumption rate normalised” value turned out to be 0.14 ± 2.1.

`COc1cccc2c1C(=O)c1c(O)c3c(c(O)c1C2=O)C[C@@](O)(C(=O)CO)C[C@@H]3O[C@H]1C[C@H](N)[C@@H](O)[C@H](C)O1`: the “mitochondrial oxygen consumption rate normalised” value was 1.58 ± 2.4.

`CC(C)NCC(O)COc1ccc(CC(N)=O)cc1` (stereo not drawn): the “mitochondrial oxygen consumption rate normalised” value was -0.73 ± 1.5.

With `COc1ccc2cc3[n+](cc2c1OC)CCc1cc2c(cc1-3)OCO2`, the “mitochondrial oxygen consumption rate normalised” value was -13.55 ± 0.13.

With `CCN(CC)C(=O)c1cccnc1`, the “mitochondrial oxygen consumption rate normalised” value is -1.48 ± 0.69.

Consider `CC(C(O)c1ccc(O)cc1)N1CCC(Cc2ccccc2)CC1` (stereo not drawn), for which the “mitochondrial oxygen consumption rate normalised” value came to 0.802 ± 0.91.

As for `CCOc1ccc2nc3cc(N)ccc3c(N)c2c1`, the “mitochondrial oxygen consumption rate normalised” value is -6.87 ± 0.83.

`CCc1c2c(nc3ccc(OC(=O)N4CCC(N5CCCCC5)CC4)cc13)-c1cc3c(c(=O)n1C2)COC(=O)[C@]3(O)CC`: the “mitochondrial oxygen consumption rate normalised” value was -4.72 ± 1.

`COc1cc(O)c(C(=O)c2ccccc2)cc1S(=O)(=O)O`: the “mitochondrial oxygen consumption rate normalised” value was -1.77 ± 1.

Consider `C[C@]12CC[C@@H]3c4ccc(O)cc4CC[C@H]3[C@@H]1CC[C@@H]2OC(=O)CCC1CCCC1`, for which the “mitochondrial oxygen consumption rate normalised” value was -0.125 ± 1.5.

`CCN(CC)CCOC(=O)C(c1ccccc1)C1CCCCC1` (stereo not drawn): the “mitochondrial oxygen consumption rate normalised” value is 1.37 ± 1.6.

As to `N=C(NCCCCCCNC(=N)NC(=N)Nc1ccc(Cl)cc1)NC(=N)Nc1ccc(Cl)cc1`, the “mitochondrial oxygen consumption rate normalised” value was -7.98 ± 0.44.

For `CCCCCCCCCc1ccc(OCCOCCOCCOCCOCCOCCOCCOCCOCCO)cc1`, the “mitochondrial oxygen consumption rate normalised” value was -7.69 ± 0.55.
